# Measured values: the supplement of paper PMC6555819
# Test system: VDR:RXRa (NR concentration 270 nM, RXRa partner concentration 90 nM)
# Experiment: PBM binding z-score (relative to random genomic background probes); higher = stronger binding; sequences stand for … in GC…GCGATTGACAGCGTAGAATGAAGG
# Description: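 Protein-binding microarray (Agilent 4x180K custom design, double-stranded 60-nt probes: 5' GC cap, 34-nt variable region, 24-nt constant primer region; full probe sequence given). Purified or IVT nuclear receptor:RXRα heterodimers (3:1 NR:RXRα, mostly 270:90 nM) or homodimers were incubated for 1 h in PBS with 2% milk and no ligand, then detected with Alexa488 antibodies. Fluorescence from o1-orientation probes (~5 replicates averaged) was converted to z-scores against 500 random hg19 background probes. Variable regions are seed direct-repeat (DR0–DR5) sites, all their single-nucleotide variants and half-site ablations.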
row,Sequence,PBM binding z-score
1,CCTCACGGGTCAAGGTTATAGCACGGGTGGTACG,3.18
2,GATACAGGGTCAAGGCCAGAGTCCGCGTATTGAT,4.32
3,AGAATGAGGTGACCAAAGATCAGGGAAACGCTTG,0.0943
4,ATATGCAGGTTAAGGGTCATTCAGGTTGGTTCGC,5.68
5,AGTCAAAGTTCATCTAGGTACCGTAAGATATGCT,4.98
6,TCTTGTAGATCAACAGGAGGTTAAGAACGATCGA,0.419
7,CGAATGAGGGCATGAGTTGATAGCAAATGCCGAT,1.48
8,GCAGACAGGTGAAACGCAGGTAACGCAGGGTGGC,-0.489
9,ATACCAAGGGGATCGTGAGGTCGTTGATACTAAC,1.88
10,TCTTGTAGATCAATAGAGGATAAGAAAGTGCGCT,0.432
11,CCTTCCGGGTCACTGACAGGTTATAGCATTTGGA,3.83
12,TAATATAGGTAATACAGGTGAAAGTCGGCATCTA,0.659
13,CTACCAAGGTGAACAACGTCGTTGATTACTATTC,0.38
14,CCAATTAGTTGACCATAAGGGCAACCGAAGCTCG,0.678
15,TCTAGTTGGTCAAAGGTCACTCACTCGAAATGCG,4.92
16,CCTAGTTGGTCAGGCGGTCACACACCGGATATGA,0.0126
17,CCGACTGGGGCAAAGGATACCATACTCAGTACGA,-0.368
18,TCGTATAGGTAAATGCTAGGTGAAAGTCCGATCT,0.443
19,CGTCCAAGGTTAGCAGGTCAGTGAAAGCGACGTG,1
20,CCTACTGGGCCAAAAAAGTCATTGATGCCGATAA,-0.174

row,Sequence,PBM binding z-score
1,CAAACTAGGTCTAAGGTCAAAGTCGAGCCAACCA,4.26
2,CCTACTGGTCCACGAAAGGTCATTGATTCAGTGA,4.24
3,CCTATTAGTTGATCATAAGGGCAACCGAAGCTCG,0.485
4,TCCAGTTGGTCAAAGGTCACACACTCGAAATGCG,5.31
5,CCTAGCAGGCCAGGGTCACTCCAGCATTTCGCTT,2.18
6,AGAATGAGGTTATACGTAGTTCAGGGAAGAAAGT,3.09
7,GGAACGAGGGCACTCGAGTTGATAGCATGGCGAT,2.64
8,TATACAGGGTCAAACGCCAGAGTACGAATGTCGA,5
9,GTACCAAGGTGAAGAGGTCGTTGATGAGTAGGCG,2.71
10,CCTCGGACGACAACAGGAGGTCAGAGCTGCCAGA,1.52
11,AACTCTAGGTAAAGATAGTTCAGTGAATGCAAAT,0.688
12,CCAGACAGGTGGAAGGTAACTCAGTCTGGTACGC,-0.365
13,TCGAGTGGGTTACCAATGGGGCATTCAGCTTTCT,0.0141
14,TCTATTAGTTTATTAGGGCAACCGAAACAGCGGA,1.03
15,CGTCCAAGGTCAACGGTCAGTGAAGAGATGACGG,4.18
16,CGAACGAGGGGATGAGTTGATAGCAAATGCCGAT,-0.189
17,CGAACGAGGGCATGAGTTAATAGCAAATGCCGAT,0.731
18,GCAGACAGGTGAAACGCACGTAACTCAGGGTGGC,-0.568
19,CCTTACGGGTCACTGACAGGCTATAGCATTTGGA,3.07
20,CCTTACGTGTCACGAGGTTATAGCACGACGAGCG,1.89
